Screening results as filed in PubChem BioAssay.
ADAM10 inh – ADAM10 inhibition, QFRET primary screen | recombinant ADAM10, EDANS/DABCYL FRET peptide cleavage, 3 h | inhibition, % at 7 µM | AID 720582 | 370,000 tested, 0.62% active;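 active = inhibition above a per-campaign cutoff equal to the mean of compounds falling between control-based bounds plus 3 SD, cut at about 20% in these data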
KLK7 zymogen act – activates the human kallikrein-7 zymogen; purified proKLK7, EDANS-DABCYL substrate fluorescence; 100% is mature enzyme control, 0% vehicle; P49862; activation, % at 7 µM; 370,000 tested, 0.9% active;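 active = activation above the mean of all tested compounds plus 3 SD, computed per campaign excluding outliers beyond control limits, cut at about 13% in these data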
Target sequence (P49862 whole entry, looked up): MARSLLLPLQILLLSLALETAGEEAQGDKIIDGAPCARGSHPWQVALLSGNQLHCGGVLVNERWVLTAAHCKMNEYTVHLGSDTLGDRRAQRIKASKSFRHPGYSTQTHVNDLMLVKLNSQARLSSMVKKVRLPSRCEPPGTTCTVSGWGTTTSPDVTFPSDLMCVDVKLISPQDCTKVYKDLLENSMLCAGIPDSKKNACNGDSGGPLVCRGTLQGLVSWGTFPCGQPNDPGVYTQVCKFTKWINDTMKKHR
V-ATPase pHluor – yeast V-ATPase proton transport regulation by pHLuorin; S. cerevisiae, pHLuorin cytosolic pH fluorescence; response, % at 10 µM; 350,000 tested, 0.37% active; AID 504577; in the data active = response mostly above about 7.3%, no sharp cut-off; inactive = mostly below about 5.4%; note: actives read high
ADAM17 inh – inhibits human ADAM17. recombinant ADAM17, EDANS/DABCYL FRET peptide cleavage. inhibition, % at 6.95 µM. 370,000 tested, 0.83% active;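 active = inhibition above the mean of compounds lying between control limits plus 3 SD, set per campaign, cut at about 8.5% in these data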
ADAM10 confirm – confirmation of inhibitors of human ADAM10 | shares compounds with ADAM10 inh | ADAM10 QFRET peptide cleavage, EDANS fluorescence | inhibition, % at 6.95 µM | 2,100 tested, 1% active | AID 743208;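 active = inhibition above about 20% chosen separately for each screening run, limit read from the data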
ADAM17 counter – inhibits human ADAM17 in ADAM10 exosite counter-screen; shares compounds with ADAM10 inh; ADAM17 QFRET peptide cleavage, EDANS fluorescence; 2,100 tested, 0.5% active; inhibition, % at 6.95 µM; AID 743214;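 active = mean triplicate inhibition above the solvent-only control wells' mean plus 3 SD, cut at about 12% in these data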
Hits are given with their value; - = inactive; . = no result given. Compounds with a hit are over-represented: about 2.3% of the library has one in this group of screens.

SMILES	ADAM10 inh	KLK7 zymogen act	V-ATPase pHluor	ADAM17 inh	ADAM10 confirm	ADAM17 counter
CNC(=S)NNC(=O)c1noc(C)c1C(=O)N1CCN(C(c2ccccc2)c2ccccc2)CC1	32.1	-	-	-	-	-
COc1ccc(C(=O)OCCN2CCN(C3CN(Cc4cn(Cc5cccc(F)c5)nn4)S(=O)(=O)C3)CC2)cc1OC (stereo not given)	-	-	.	-	.	.
Cc1ccc(OCC(=O)NNC(=O)C(=O)NC(C)(C)C)cc1	20.9	-	-	-	-	-
OC(CSc1c(Cl)cccc1Cl)CN1CCN(c2ccc(F)cc2)CC1 (stereo not given)	20.9	-	-	11.4	-	-
COc1ccc(N2CCN(CC(=O)c3ccccc3)CC2)cc1	-	-	-	-	.	.
c1ccc(Cc2nnc3sc(-c4ccncc4)nn23)cc1	-	-	-	-	.	.
Cc1cccc(-n2c(O)c(C=Nc3cc(O)ccc3C)c3ccccc3c2=O)n1	-	-	-	-	.	.
NNC(=O)c1cccc(COc2ccccc2Br)c1	24.0	-	-	-	-	-
Oc1ccccc1-c1cc(-c2cccc(F)c2)n[nH]1	20.9	-	-	-	-	-
COc1ccc(CN(C)CC(=O)NC(=O)NC2CCCCC2)cc1	20.9	-	-	-	-	-
COc1ccc(C(=O)Cn2c(C(C)=O)nc3ccccc32)cc1	-	-	-	-	.	.
Cc1cccc(-c2noc(CNC(=O)c3ccc4c(c3)OCO4)n2)c1	22.7	-	-	-	-	-
CC(C)(C)c1ccc(OCCC(=O)Nc2cccc(S(=O)(=O)N3CCCCC3)c2)cc1	24.0	-	-	-	-	-
COC(=O)CN1CCN(C(=O)c2csc(-c3ccccc3)n2)CC1	-	-	.	-	.	.
Cc1oc2cc3oc(=O)c(CCC(=O)NCCC(=O)O)c(C)c3cc2c1C	-	-	-	-	.	.
C[C@@H]1C=CCCO[C@]12C(=O)N(Cc1ccc(Br)cc1)c1ccccc12	-	-	.	-	.	.
O=C1C=C(c2ccc3ncccc3c2)C[C@@H](c2ccc(Cl)cc2)C1	20.2	-	-	-	-	-
O=C(c1cc2c(=O)n3ccccc3nc2s1)N1CCN(Cc2ccc3c(c2)OCO3)CC1	-	-	-	-	.	.
O=C(NNc1ccnc2cc(Cl)ccc12)C1CCCCC1	-	-	-	-	.	.
COc1ccc(S(=O)(=O)NC(=O)C2(C)CCN2C(=O)Cc2ccccc2Cl)cc1 (stereo not given)	85.8	-	.	-	-	-
C[C@@H]1[C@@H](O)C[C@@]2(CC(=O)c3ccccc3O2)O[C@H]1c1ccccc1	-	-	.	-	.	.
O=C(CSc1nnc(-c2cccnc2)n1-c1ccccc1)Nc1ccc2c(c1)OCCO2	-	-	.	-	.	.
C#CCN1CC(N(C)CCOC(=O)CCCc2ccccc2)CS1(=O)=O (stereo not given)	-	-	.	-	.	.
COc1ccc(-c2nnc(SC(C(=O)c3c[nH]c4ccccc34)c3ccccc3)n2N)cc1OC (stereo not given)	22.2	-	-	-	-	-
COc1ccc(S(=O)(=O)N2CCC(O)(c3ccc(Cl)cc3)CC2)cc1	-	-	-	-	.	.
SMILES	ADAM10 inh	KLK7 zymogen act	V-ATPase pHluor	ADAM17 inh	ADAM10 confirm	ADAM17 counter
CCNS(=O)(=O)c1ccc(CCC(=O)Nc2cc(Cl)ccc2Oc2ccccc2)cc1	20.8	-	-	-	-	-
CC1CC(C)CN(C(=O)C2CCN(c3cncnc3)CC2)C1 (stereo not given)	-	-	.	-	.	.
CC(C)(C)Nc1scc(-c2ccccc2)[n+]1-c1ccccc1	42.1	-	-	-	-	-
O=C(NCc1ccccc1)[C@@H]1CCCN1C(=O)[C@H]1CCCN1C(=O)N1CCCCC1	-	-	.	-	.	.
CC(C)[C@@H](CO)NS(=O)(=O)c1ccc(Br)cc1F	-	-	-	-	.	.
O=C(Nc1cccc(F)c1)OCCN1CCCC12CCC(c1ccccc1)CC2 (stereo not given)	-	.	.	-	.	.
CC(=O)Nc1cccc(C(=O)OC(C(=O)c2ccc(C)cc2)c2ccccc2)c1 (stereo not given)	25.2	-	-	-	-	-
CC(C)N(C[C@@H]1CSCCS(=O)(=O)N1)C(C)C	-	-	.	-	.	.
Oc1ccc(C[C@H]2CNC(=S)N2CC2CCCN2C[C@H](Cc2ccc(O)cc2)N2C[C@H](Cc3ccccc3)N(CC3CCCCC3)C2=S)cc1 (stereo not given in full)	20.2	-	-	12.9	25.0	-
COc1ccc2c(c1)[C@H]1[C@H](CO2)[C@H](c2ccccc2)[C@]2(C)C(=O)Nc3ccc(C)cc3C(=O)N12	28.4	-	-	-	-	-
COc1ccc(-c2csc(NC(=O)C3CC(=O)N(Cc4ccco4)C3)n2)cc1 (stereo not given)	-	-	-	-	.	.
Cc1ccccc1NC(=O)[C@H]1CC(=O)O[C@@H]1c1ccccc1	-	-	.	-	.	.
COc1ccc(NC(=O)Cc2coc3cc(C)c(C(C)C)cc23)cc1S(=O)(=O)N1CCOCC1	21.5	-	-	-	-	-
COC(=O)[C@]12C[C@H](CC(=O)N3CCCC3)C(=O)N(Cc3cccc4ccccc34)C1=C[C@H](C(C)(C)C)O[C@@H]2C	-	-	.	-	.	.
CCCc1ccc(Oc2cn[nH]c2-c2ccc(O)cc2O)cc1	21.9	-	-	-	-	-
CCOc1ccc(CCNC(=O)c2cc3sccc3n2Cc2ccccc2)cc1OCC	-	.	.	-	.	.
N#CC1=C(N)NC(SCc2ccc(Br)cc2)=C(C#N)C12CCCCC2	25.4	-	-	-	-	-
C=C(C)COc1ccc(-c2[nH]ncc2Oc2cccc(OC)c2)c(O)c1	26.8	-	-	-	-	-
O=C(c1ccccc1Oc1ccccc1)N1CCC(Oc2cccnc2)CC1	-	-	.	-	.	.
CN(c1ccccc1)S(=O)(=O)c1nnc(NC(=O)c2ccco2)s1	47.8	-	-	-	-	-
O=C(NCC(=O)N1CCN(C(c2ccccc2)c2ccccc2)CC1)c1ccc(Br)o1	-	-	-	-	.	.
O=C(Nc1ccncc1)Nc1cccc(C(F)(F)F)c1	-	-	-	-	.	.
Oc1ccc(Cl)cc1Sc1cc(Cl)ccc1O	25.5	-	-	-	-	-
CN(C)C(=O)N1CCN(C(=O)[C@H]2O[C@@H](n3ccc(N)nc3=O)[C@H](O)[C@@H]2O)CC1	-	-	.	-	.	.
C[C@H](CO)N1C[C@H](C)[C@H](CN(C)S(=O)(=O)c2ccc(Cl)cc2)OCc2ccccc2-c2c(n(C)c3ccccc23)C1=O	35.6	-	-	11.8	-	-
O=C(NC1CCCCN(Cc2ccc(Cl)cc2)C1=O)C(c1ccccc1)c1ccccc1 (stereo not given)	22.4	-	.	-	-	-
COc1cc(C(=O)NNC(=S)NC(=O)c2ccc3c(c2)OCO3)cc(OC)c1OC	21.9	-	-	-	-	-
CC(C)(C)OC(=O)[C@H](Cc1ccccc1)NC(=O)c1[nH]cnc1C(=O)N[C@@H](Cc1ccccc1)C(=O)OCc1ccccc1	-	-	-	-	.	.
